Screens from PubChem.
Shown are actives, neighbours in structure and some others; about 12% of the full set was active somewhere.
JMJD2A Tudor = qHTS Assay for Inhibitors of JMJD2A-Tudor Domain. Lysine-specific demethylase 4A (Homo sapiens), O75164. AlphaScreen JMJD2A-Tudor / H3K4me3 peptide binding. Potency, µM (top dose mostly 114 µM), for the others: at the highest dose activity change, negative = inhibition, actives largely listed as inhibitors. 390,000 compounds, 4.4% hits. AID 504339, 2011; further: on the % scale 0 is the no-effect control and ±100 the full control effect; nearly all actives have a fitted effect of over 50% in size
HP1b chromo inh = HTS for Inhibitors of HP1-beta Chromodomain Interactions with Methylated Histone Tails; Chromobox protein homolog 1 (Homo sapiens), P83916; AlphaScreen HP1-beta / biotin-H3K9me3 peptide binding; Potency, µM (titrated, usually from 114 µM), inactives show at the highest dose activity change, negative = inhibition, most hits filed as inhibitors; 390,000 compounds, 0.56% hits; AID 540317, 2011; further: nearly all actives have a fitted effect of over 70% in size
Target sequence (P83916 whole entry, looked up): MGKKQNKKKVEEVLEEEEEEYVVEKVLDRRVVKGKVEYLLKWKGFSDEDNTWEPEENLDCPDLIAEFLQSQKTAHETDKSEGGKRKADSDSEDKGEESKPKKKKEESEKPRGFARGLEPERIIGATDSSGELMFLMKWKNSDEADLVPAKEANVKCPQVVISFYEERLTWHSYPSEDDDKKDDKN
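Compound inhibition of the preformed complex between 50 nM HP1-beta and 50 nM biotinylated H3K9me3 peptide was read by AlphaScreen. Buffer was PBS pH 7.4 with 0.01% Tween-20. Incubations ran 30 min at room temperature, with 10 ug/mL donor/acceptor beads.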
BAZ2B inh = qHTS Assay for Inhibitors of BAZ2B; Bromodomain adjacent to zinc finger domain protein 2B (Homo sapiens), Q9UIF8; AlphaScreen BAZ2B-H3K14Ac peptide displacement; Potency, µM (series often up to 114 µM), for inactives: top-dose activity change, negative = inhibition, actives largely listed as inhibitors; 360,000 compounds, 4.4% hits; AID 504333, 2011; further: on the % scale 0 is the no-effect control and ±100 the full control effect; nearly all actives have a fitted effect of over 60% in size
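In this displacement format the biotinylated H3(5-23) peptide acetylated at Lys14 serves as ligand at 50 nM, with BAZ2B at 50 nM in PBS pH 7.4 containing 0.01% Tween-20. Donor and acceptor beads are 10 ug/mL final.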
G9a block = qHTS Assay for Inhibitors of Histone Lysine Methyltransferase G9a; G9a H3K9 monomethylation, AlphaScreen, 2 h; 350,000 compounds, 8.8% hits; Histone-lysine N-methyltransferase EHMT2 (Homo sapiens), Q96KQ7; Potency, µM (doses to about 102 µM), for the others: at the top dose activity, negative = inhibition, hits mostly inhibitors; AID 504332, 2011; further: on the % scale 0 is the no-effect control and ±100 the full control effect; nearly all actives have a fitted effect of over 75% in size
Target sequence (Q96KQ7 913-1193 limits assumed): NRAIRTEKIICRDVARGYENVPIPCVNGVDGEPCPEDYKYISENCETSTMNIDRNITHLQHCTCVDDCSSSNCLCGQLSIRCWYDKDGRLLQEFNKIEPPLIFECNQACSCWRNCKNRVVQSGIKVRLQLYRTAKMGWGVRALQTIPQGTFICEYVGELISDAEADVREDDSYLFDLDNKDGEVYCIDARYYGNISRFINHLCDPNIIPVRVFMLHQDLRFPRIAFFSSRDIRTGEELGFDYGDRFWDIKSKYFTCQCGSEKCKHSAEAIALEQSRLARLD
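Using a bead-based AlphaScreen, monomethylated H3K9 product from 2 h room-temperature reactions (G9a 20 nM, peptide 500 nM, SAM 20 uM) was detected with 0.5 ug/mL rabbit anti-H3K9me1 antibody.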
PLK1 PBD block = qHTS for Inhibitors of PLK1-PDB (polo-like kinase 1 - polo-box domain): Primary Screen; Plk1 PBD binding of FITC phosphopeptide, fluorescence polarization; Potency, µM, inactives show max response, negative = inhibition, most hits filed as inhibitors; 360,000 compounds, 2.8% hits; Serine/threonine-protein kinase PLK1 (Homo sapiens), P53350; further: series mostly up to about 57 µM; on the % scale 0 is the no-effect control and ±100 the full control effect; nearly all actives have a fitted effect of over 65% in size
Sfp PPTase inh = qHTS Assay for Inhibitors of Bacillus subtilis Sfp phosphopantetheinyl transferase (PPTase) | 4'-phosphopantetheinyl transferase ffp (Bacillus subtilis), Q9F4F7 | Biochemical Sfp PPTase activity, qHTS | Potency, µM, for the others: largest response in the series, negative = inhibition, hits mostly inhibitors | 310,000 compounds, 3.5% hits | AID 1490, 2009;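 further: the enzyme is Sfp with the accession as filed and its product quenches rhodamine fluorescence; 0% = enzyme reaction without inhibitor and -100% = no enzyme wells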
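Step 1, compound plus 15 nM Sfp-PPTase, 15 min, room temperature. Step 2, add rhodamine-CoA (5 uM) and BHQ-2-YbbR (12.5 uM). Step 3, read 525/598 nm fluorescence at 0 and 30 min.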
* = called active by the depositor; u = inconclusive; x = not tested or not shown; ! = not confirmed by another sample; [ ] = remark or other dose. The call rests on the fitted dose curve; in most records, active means well fitted curve in the direction sought with a large enough effect; inconclusive means small, poorly fitted or top-dose-only effect, or another doubt; inactive means no such curve, though single readings can be large; an effect the other way counts as inactive or inconclusive. Potency means the concentration at half of the fitted maximal effect.

SMILES	JMJD2A Tudor	HP1b chromo inh	BAZ2B inh	G9a block	PLK1 PBD block	Sfp PPTase inh
Cc1cc(OCCN2CCCC2)ccc1[N+](=O)[O-]	3.2µM*	-12%	u	7.9µM*	-5%	-6%
COc1cccc(Cn2c(=O)cnc3cnc(Oc4cccc(Cl)c4)nc32)c1	x	x	x	1%[12.7 µM]	x	13%
COC(=O)[C@@H]1C[C@@]2(O)[C@@H](O)[C@@H](O)[C@@H](O)C[C@H]2N1CC1CC1	x	x	x	x	x	31%
O=S(=O)(c1ccccc1F)N1CCN(Cc2cc3c(cc2O)OCO3)CC1	u	39%	u	u	u	x
Cc1cccc(CNC(=O)c2oc3c(c2C)-c2nn(Cc4ccccc4Cl)cc2CC3)c1	-21%	-5%	-12%	-34%[59 µM]	x	x
c1ccc(C2c3[nH]c4ccccc4c3CCN2Cc2cccn2-c2ccccn2)nc1 (centres undefined)	u	-9%	20µM*	u	5%	-6%
COc1ccc(/C=C/C(=O)O)cc1S(=O)(=O)NCc1ccco1	-4%	34%	-13%	u	0%	-25%
CCc1ccccc1NC(=O)C(=O)NCCCN1CCOCC1	-10%	31%	2%	-41%[59 µM]	x	x
O=C(CSc1c2c(nc3ccc(Cl)cc13)CCCC2)N1CCCCC1	-6%	37%	x	-3%[59 µM]	x	x
CCOc1ccccc1NC(=O)C(=O)c1cc(C)n(-c2cccc(C)c2C)c1C	-19%	34%	-25%	-36%[59 µM]	x	x
CC(C)(C)NC(=O)NC(=O)CN1CCN(c2ccccc2O)CC1	-5%	6%	-36%	-9%	-15%	18%
Cn1cccc1/C=N/NC(=O)c1cccc(OC(F)(F)C(F)F)c1	79µM*	u	u	u	u	1%
CC(C)C(=O)Nc1c2c(nn1-c1ccc(F)cc1)CS(=O)(=O)C2	-1%	24%	-7%	20%	-23%	11%
CC(=O)Nc1cc(NC(C)=O)cc(-c2nc3ccccc3[nH]2)c1	-10%	u	50µM*	-2%	-11%	12%
Cc1cc(C)nc(NC(=O)c2ccc([N+](=O)[O-])c(C)c2)n1	-5%	5%	-18%	u	-9%	18%
O=C(C1CCN(Cc2ccc(OCc3ccccc3)cc2)CC1)N1CCCC1	1.6µM*	u	79µM*	14µM*	-2%	u
COc1ccc2cc(CN(CCc3ccccc3)Cc3nnnn3CC3CCCO3)c(=O)[nH]c2c1 (centres undefined)	-21%	5%	1%	-33%	-12%	-17%
Cc1cc(C)nc(Nc2nc(=O)c3ccccc3s2)n1	-10%	17%	-4%	40µM*	-17%	u
O=C(COC(=O)c1ccc(Cl)cc1O)Nc1cccnc1Cl	-6%	12%	0%	50µM*	-13%	13%
O=S(=O)(c1ccccc1)N1CCN(Cc2cccc(Br)c2)CC1	28µM*	u	x	x	2%	x
COC(=O)C(=C/C=C/c1ccco1)C(=O)OC	-9%	38%	-24%	45µM*	0%	-1%
NC(=O)c1cc(-c2csc(-c3cccnc3)n2)ccc1O	-14%	31%	-22%	32µM*	-12%	u
Cc1ccccc1NS(=O)(=O)c1ccc(C)c(C(N)=O)c1	13%	29%	-2%	0%	0%	19%
c1nc(NCCN2CCOCC2)c2sc3nc(N4CCOCC4)c4c(c3c2n1)CCC4	-16%	28%	1%	50µM*	-7%	7%
COc1ccccc1-c1noc(CSc2nc3ccc(C)cc3[nH]2)n1	-10%	16%	-18%	-40%[59 µM]	x	x
SMILES	JMJD2A Tudor	HP1b chromo inh	BAZ2B inh	G9a block	PLK1 PBD block	Sfp PPTase inh
O=C(O)c1ccc(N2CCN(C(c3ccccc3)c3ccccc3)CC2)c([N+](=O)[O-])c1	u	-10%	u	32µM*	u	5%
O=C(N/N=C/c1ccc(OCc2ccccc2)cc1)c1cc[n+](Cc2ccccc2)cc1	u	-2%	-12%	71µM*	5%	-14%
C=CSc1sc(Cl)c(N2CCOCC2)c1[N+](=O)[O-]	50µM*	50µM*	14µM*	-106%[59 µM]	-15%	u
COCCSc1nnc(NC(=O)c2cc(C(=O)OC)cc([N+](=O)[O-])c2)s1	-16%	20%	-37%	50µM*	-10%	8%
Cc1nnc(NC(=O)CCC(=O)N2CCN(S(=O)(=O)c3cc([N+](=O)[O-])ccc3C)CC2)s1	-9%	17%	x	x	2%	x
COC(=O)c1sc(-c2ccc(C(C)(C)C)cc2)cc1NC(=O)CCC(=O)O	-16%	58%	-28%	71µM*	u	-8%
COC(=O)N1CCC2(CCN(C(=O)NC(C)C)CC2)CC1	x	x	x	-39%[12.7 µM]	x	9%
CCOC(=O)c1[nH]cc(-c2ccccc2)c1N1CCOCC1	u	u	-35%	u	5.3µM*	-101%
CCN(CC)C(=O)c1[nH]cnc1C(=O)NCC(=O)OCc1ccccc1	-17%	54%	-3%	79µM*	-4%	5%
Cc1ccc(NC(=O)C2CCCN2S(=O)(=O)c2ccc3c(c2)C(C)(C)C(=O)N3C)cc1 (centres undefined)	-11%	13%	u	6%[59 µM]	x	x
Oc1ccc(C2Nc3cccc4cccc(c34)N2)c(O)c1	79µM*	18µM*	u	45µM*	u	-20%
CCCCCn1c(=O)c2ccccc2n2c(=S)[nH]nc12	6.3µM*	0%	-33%	1.4µM*	19µM*	56µM*
COC(=O)c1ccc(C2Nc3cccc4cccc(c34)N2)cc1	20µM*	45µM*	35µM*	28µM*	-12%	u
CCOc1ccc(NC(=O)CN(C)C(=O)CCNC(=O)c2ccco2)cc1OCC	-16%	20%	1%	44%[12.7 µM]	-2%	x
